KB-V1 MDR tox: KB-V1 MDR subline cytotoxicity; KB-V1 MDR cells viability, CellTiter-Glo, 72 h; Potency, µM (titrated, usually from 46.1 µM), usual class: cytotoxic; 400,000 compounds, 3.4% hits; AID 1347076; also: nearly all actives have a fitted effect of over 60% in size
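Cytotoxicity toward P-gp-expressing KB-V1 cells was determined as loss of CellTiter-Glo luminescence after 72 h at 37 degrees C. Compounds were tested in quantitative HTS format across a concentration range, with curves fitted to normalized data.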
HT1080 IDH1KD tx: toxicity to HT-1080 IDH1 knockdown cells (counter line) | HT-1080 IDH1 knockdown viability, ATP luminescence, 48 h | Potency, µM (series often up to 46.1 µM), without a hit: at the top dose activity, negative = toxicity, actives largely listed as cytotoxic | 360,000 compounds, 2% hits | AID 686971;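 also: 0% = DMSO wells and -100% = cell-free medium wells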
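Luminescent ATP read-out (CellTiter-Glo, 10 min at room temperature) after 48 h compound exposure at 37 °C gave viability of IDH1-knockdown HT-1080 cells. Activity was normalised to DMSO and cell-free wells, then fitted as concentration-response curves.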
KB-3-1 cytotox: kills parental KB-3-1 adenocarcinoma cells; KB-3-1 viability, CellTiter-Glo ATP luminescence, 72 h; Potency, µM (series often up to 46.1 µM), most hits filed as cytotoxic; 400,000 compounds, 1.4% hits; also: nearly all actives have a fitted effect of over 60% in size
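Parental KB-3-1 adenocarcinoma cells in phenol-red-free DMEM with 10% FBS were pin-treated with compounds at several concentrations, incubated 72 h at 37 °C, and viability read by CellTiter-Glo luminescence; concentration-effect curves were fitted after normalization.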
TDP1 cell CPT: growth inhibition of DT40 Tdp1-/-;hTDP1 cells with camptothecin (screen for TDP1 inhibitors); chicken DT40 Tdp1-/-;hTDP1 cells + 20 nM CPT, ATP luminescence, 48 h; Potency, µM (highest dose often 46.2 µM), inactives show top-dose activity change, negative = growth inhibition, most hits filed as inhibitors; 420,000 compounds, 12% hits; AID 686979; also: nearly all actives have a fitted effect of over 55% in size
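Cell growth measured by CellTiter-Glo luminescence after a minimum 48 h, 37 C compound exposure with 20 nM CPT in Tdp1-knockout DT40 cells stably expressing hTDP1, seeded 400/well; qHTS titration format.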
TDP1 cell noCPT: qHTS for Inhibitors of human tyrosyl-DNA phosphodiesterase 1 (TDP1): qHTS in cells in absence of CPT; DT40 Tdp1-/- hTDP1 cells, no CPT, ATP luminescence, 48 h; Potency, µM (series often up to 46.2 µM), for inactives: at the highest dose activity change, negative = growth inhibition, actives largely listed as inhibitors; 420,000 compounds, 15% hits; also: nearly all actives have a fitted effect of over 55% in size
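No-CPT arm: Tdp1-/-;hTDP1 DT40 cells (400/well) plus compounds, incubated ≥48 hr at 37 °C. Readout CellTiter-Glo luminescence.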
HT1080-NT tox: kills 2HG-producing HT-1080-NT fibrosarcoma cells. HT-1080-NT fibrosarcoma viability, CellTiter-Glo ATP luminescence, 48 h. Potency, µM (doses to about 46.1 µM), inactives show top-dose activity, negative = less viability, hits mostly cytotoxic. 360,000 compounds, 1.6% hits. AID 686970;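 also: NT is the 2HG producing partner of a matched IDH1 knockdown line; 0% = DMSO-treated cells and -100% = media-only wells without cells; nearly all actives have a fitted effect of over 55% in size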
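HT-1080-NT fibrosarcoma cells (2HG-overproducing), 750 cells/well in RPMI with 5% FBS, dosed after 2 h and incubated 48 h at 37C. CellTiter-Glo luminescence normalized to DMSO and no-cell wells; concentration-response curves fitted and classed.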
An asterisk follows results filed as active; [ ] = another dose, or the depositor's remark. The list is not random: actives were taken first. Their share in the collection is about 19%. Calls follow the shape of the dose curve; as a rule, active = well fitted curve in the direction sought with a large enough effect; inconclusive = small, poorly fitted or top-dose-only effect, or another doubt; inactive = no such curve, though single readings can be large; an effect the other way counts as inactive or inconclusive. Unless noted, % is scaled to controls: 0 for no effect and ±100 for the full control effect; potency is read from the fitted curve at half-maximal effect.

Cc1ccc2c(c1)c1c(n2CC(O)Cn2c(C)nc3ccccc32)C(=O)CCC1 (stereo not drawn) was read as KB-V1 MDR tox inactive, HT1080 IDH1KD tx 8%, KB-3-1 cytotox inconclusive, TDP1 cell CPT 26µM*, TDP1 cell noCPT 18µM* and HT1080-NT tox 19%.
Screening Cc1ccc(C)c(NC(=O)C(OC(=O)c2ccc(CO)cc2)c2ccccc2)c1 (stereo not drawn) returned KB-V1 MDR tox inactive, HT1080 IDH1KD tx -9%, KB-3-1 cytotox inactive, TDP1 cell CPT -5%, TDP1 cell noCPT -3% and HT1080-NT tox -14%.
CCCCCCCC/C=C\CCCCCCCC(=O)N[C@@H](CO)Cc1ccc(O)cc1 was read as TDP1 cell CPT 12µM* and TDP1 cell noCPT 11µM*.
CCN(CC)S(=O)(=O)c1ccc(NC(=O)c2ccc(NS(C)(=O)=O)cc2)cc1 was read as KB-V1 MDR tox inactive, HT1080 IDH1KD tx 3%, KB-3-1 cytotox inactive, TDP1 cell CPT -20%, TDP1 cell noCPT -3% and HT1080-NT tox -3%.
O=C(CSc1nc2ncccc2o1)Nc1cccc(C(F)(F)F)c1 was read as KB-V1 MDR tox inactive, KB-3-1 cytotox inactive, TDP1 cell CPT -22% and TDP1 cell noCPT -20%.
Screening O=C(CN1CCOCC1)Nc1nc(-c2ccc(Cl)cc2)cs1 returned KB-V1 MDR tox inconclusive, HT1080 IDH1KD tx -8%, KB-3-1 cytotox inactive, TDP1 cell CPT 16µM*, TDP1 cell noCPT 21µM* and HT1080-NT tox -5%.
For O=C(NC1CCCC1)C(c1ccncc1)N(Cc1ccccc1)C(=O)c1ccc(-c2ccccc2)[nH]1 (stereo not drawn) the results were KB-V1 MDR tox inconclusive, HT1080 IDH1KD tx inconclusive, KB-3-1 cytotox inconclusive, TDP1 cell CPT 21µM*, TDP1 cell noCPT 16µM* and HT1080-NT tox inconclusive.
For Cc1ccc(C)c(NC(=O)Cn2c(=O)n(Cc3ccco3)c(=O)c3oc4ccccc4c32)c1 the results were KB-V1 MDR tox inactive, KB-3-1 cytotox inactive, TDP1 cell CPT 16µM* and TDP1 cell noCPT 10µM*.
For COc1ccc(C)cc1NC(=O)Cn1c(=O)nc(-c2ccccc2F)c2cc(Cl)ccc21 the results were TDP1 cell CPT -5% and TDP1 cell noCPT -1%.
Cc1ccc(CN=C(Nc2ccccc2)NC2CCCCC2)cc1 was read as KB-V1 MDR tox inactive, HT1080 IDH1KD tx inconclusive, KB-3-1 cytotox inactive, TDP1 cell CPT 21µM*, TDP1 cell noCPT 21µM* and HT1080-NT tox -23%.
For O=C(NC1CCCCC1)C(c1ccc(F)cc1)N(Cc1ccco1)C(=O)c1ccccn1 (stereo not drawn) the results were KB-V1 MDR tox inactive, HT1080 IDH1KD tx 0%, KB-3-1 cytotox inactive, TDP1 cell CPT 0.82µM*, TDP1 cell noCPT -25% and HT1080-NT tox -6%.
For COc1cccc(C(=O)NC(=NCCc2c[nH]c3ccc(OC)cc23)Nc2nc(C)cc(C)n2)c1 the results were KB-V1 MDR tox 23µM* and KB-3-1 cytotox inactive.
Screening c1ccc2c(C3=NNC(=NC4CC4)SC3)c[nH]c2c1 returned KB-V1 MDR tox inactive, HT1080 IDH1KD tx -3%, KB-3-1 cytotox inactive, TDP1 cell CPT inconclusive, TDP1 cell noCPT inconclusive and HT1080-NT tox -15%.
COc1ccc(-n2nnc(-c3nc(-c4ccc5c(c4)OCO5)no3)c2C)cc1Cl was read as TDP1 cell CPT -3% and TDP1 cell noCPT -3%.
Screening COc1ccc(N(CC(=O)Nc2ccc3c(c2)OCO3)S(=O)(=O)c2ccccc2)cc1OC returned KB-V1 MDR tox inactive, HT1080 IDH1KD tx 0%, KB-3-1 cytotox inconclusive, TDP1 cell CPT inconclusive, TDP1 cell noCPT inconclusive and HT1080-NT tox 0%.
For CSCCC(NC(=O)c1ccccc1Br)C(=O)N1CCN(C/C=C/c2ccccc2)CC1 (stereo not drawn) the results were KB-V1 MDR tox inconclusive, HT1080 IDH1KD tx inconclusive, KB-3-1 cytotox inactive, TDP1 cell CPT 2.6µM*, TDP1 cell noCPT inconclusive and HT1080-NT tox -7%.
COc1ccc([C@H]2CC(=O)C=C(c3ccc(Cl)c(C(F)(F)F)c3)C2)cc1OC was read as KB-V1 MDR tox inactive, HT1080 IDH1KD tx 5%, KB-3-1 cytotox inactive, TDP1 cell CPT inconclusive, TDP1 cell noCPT inconclusive and HT1080-NT tox 9%.
C=CCNc1nc(C(=O)OCC)nc2ccccc12 was read as KB-V1 MDR tox inactive, HT1080 IDH1KD tx 1%, KB-3-1 cytotox inactive, TDP1 cell CPT -5%, TDP1 cell noCPT -20% and HT1080-NT tox 1%.
`CCCNc1ccc(-c2nc(-c3ccncc3)no2)cc1[N+](=O)[O-]` gave KB-V1 MDR tox inactive, KB-3-1 cytotox inactive, TDP1 cell CPT -17% and TDP1 cell noCPT -5%.
COCCCNC(=O)CCC(=O)N1Cc2ccccc2Oc2ncccc21 was read as KB-V1 MDR tox inactive, KB-3-1 cytotox inactive, TDP1 cell CPT -19% and TDP1 cell noCPT 0%.
`COc1ccc(-c2nc(C)c(CCNC(=O)Cc3ccc(F)cc3)s2)cc1OC` gave KB-V1 MDR tox inconclusive and KB-3-1 cytotox inactive.
For Cc1ccc(Cn2c(SCC(=O)N3CC(=O)Nc4ccccc43)nc3ccccc3c2=O)cc1 the results were KB-V1 MDR tox 21µM*, HT1080 IDH1KD tx inconclusive, KB-3-1 cytotox inactive, TDP1 cell CPT inconclusive, TDP1 cell noCPT inconclusive and HT1080-NT tox -11%.
`O=C(NCC1CCN(S(=O)(=O)c2ccccc2)CC1)Nc1ccc(F)cc1` gave KB-V1 MDR tox inactive, HT1080 IDH1KD tx -6%, KB-3-1 cytotox inactive, TDP1 cell CPT inconclusive, TDP1 cell noCPT inconclusive and HT1080-NT tox 0%.
O=C(/C=C/c1cn(CC(O)CN2CCCCCC2)c2ccccc12)c1cccs1 (stereo not drawn) was read as KB-V1 MDR tox inconclusive, HT1080 IDH1KD tx 21µM*, KB-3-1 cytotox inconclusive, TDP1 cell CPT inconclusive, TDP1 cell noCPT inconclusive and HT1080-NT tox 18µM*.
Screening COC(=O)c1cccc(Nc2cc(C)nc(-c3ccccc3O)n2)c1 returned KB-V1 MDR tox inconclusive, HT1080 IDH1KD tx inconclusive, KB-3-1 cytotox inconclusive, TDP1 cell CPT inconclusive, TDP1 cell noCPT 16µM* and HT1080-NT tox -3%.

Source: PubChem (National Center for Advancing Translational Sciences (NCATS))
